Measured values reported in PubChem BioAssay (Tox21).
Calls of active or inactive are those of the source. The call rests on the fitted dose curve; in most records, active means well fitted curve in the direction sought with a large enough effect in the repeat runs; inconclusive means weak or mixed curves; inactive means flat fitted curve, though single readings scatter.

assay: qHTS assay to test for compound auto fluorescence at 590 nm (red) in HEK293 cells (AID 720679); conditions: red autofluorescence 540/590 nm; series mostly up to 91.3 µM
In short: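 We plated HEK293 cells in 10% dialyzed FBS medium, let them adhere for 4-5 hr, then added 23 nL compound. Overnight at 37C and 5% CO2 preceded fluorescence measurement at 540/590nm.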

Structure (SMILES)	outcome
CC(=O)OC(C)(C)C1CC=C(C)CC1 (centres undefined)	inactive
Cc1ccc(C(C)C)cc1	inactive
c1cnc2c(c1)ccc1cccnc12	inactive
Cc1cc(CC(=O)O)n(C)c1C(=O)c1ccc(Cl)cc1	inactive
C[Si](C)(C)N[Si](C)(C)C	inactive
OC[C@H]1O[C@@H](Oc2ccc(O)cc2)[C@H](O)[C@@H](O)[C@@H]1O	inactive
CCCCCCCCC(=O)O	inactive
CCn1cc(C(=O)O)c(=O)c2cc3c(cc21)OCO3	inactive
Cc1cc(C)cc(O)c1	inactive
Cc1ccc([N+](=O)[O-])cc1N	inactive
CC(C)(C)NC[C@H](O)COc1nsnc1N1CCOCC1	inactive

assay: qHTS assay to test for compound auto fluorescence at 535 nm (green) in HEK293 cells (AID 720680); conditions: green autofluorescence 485/535 nm; series mostly up to 91.3 µM

Structure (SMILES)	outcome
Cc1ccccc1Cl	inactive
COc1ccccc1[N+](=O)[O-]	inactive
Nc1cccc(C(F)(F)F)c1	inactive
Nc1nc(N)c2nc(-c3ccccc3)c(N)nc2n1	inactive
Cc1ccc(Cl)cc1	inactive
CC/C=C(\C(=O)N[C@@H]1C(=O)N2C(C(=O)OCOC(=O)C(C)(C)C)=C(COC(N)=O)CS[C@H]12)c1csc(N)n1	inactive
CC(C)=CCC/C(C)=C/C=O	inactive
Cc1nnc(NS(=O)(=O)c2ccc(N)cc2)s1	inactive
CC(=O)OCc1ccc2c(c1)OCO2	inactive
NC(=O)NC(N)=O	inactive
CC(=O)c1nccs1	inactive
OCc1ccc(Cl)cc1Cl	inactive
CC1(C)C(=O)N(Cl)C(=O)N1Cl	inactive
CCc1cccc(CC)c1N	inactive
O=C(O)Cc1c[nH]c2ccccc12	inactive
NC(=O)c1ncn([C@@H]2O[C@H](CO)[C@@H](O)[C@H]2O)n1	inactive
CCCN(CCC)C(=O)SCC	inactive
CCOC(=O)CC(=O)OCC	inactive
CCCCCCCCCCCCCC(=O)O	inactive
O=C(c1ccccc1)c1ccc(O)c(O)c1O	inactive
COc1ccc([C@@H]2CC(=O)c3c(O)cc(O[C@@H]4O[C@H](CO[C@@H]5O[C@@H](C)[C@H](O)[C@@H](O)[C@H]5O)[C@@H](O)[C@H](O)[C@H]4O)cc3O2)cc1OC	inactive
CC(=O)OC(C)(C)C1CC=C(C)CC1 (centres undefined)	inactive
c1cnc2c(c1)ccc1cccnc12	inactive
Cc1cc(CC(=O)O)n(C)c1C(=O)c1ccc(Cl)cc1	inactive
CCCCCCCCC(=O)O	inactive
CCn1cc(C(=O)O)c(=O)c2cc3c(cc21)OCO3	inactive
Cc1ccc([N+](=O)[O-])cc1N	inactive
CC(C)(C)NC[C@H](O)COc1nsnc1N1CCOCC1	inactive
